# Test results: PubChem BioAssay (NCI)
# Values joined by “and” are separate entries in the source; they are usually repeats but may differ in a detail not shown here. Equal entries are not always repeated. About 83,000 compounds went through this panel and 20% of them were active in at least one assay; those are over-represented in the sample as a whole.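 The test compound was applied at a single concentration to cells in 96-well plates for 48 hours, and percent growth was recorded.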 A number with no mark means an inactive call. Active and inactive are the calls of the source. Rule for the calls: active = growth percent below 10; inactive = the rest.
# Tested on: MDA-MB-468 breast
# Experiment: NCI-60 one-dose screen, 48 h (100 = growth as untreated, 0 = no growth, -100 = all killed)
# Conditions: 10 µM unless noted
row,SMILES,growth
1,CNC(=O)c1ccccc1CC1(O)c2ccccc2Oc2ccccc21,42.9%
2,CS(=O)(=O)O[C@@H]1C(=O)N(c2cc3c4ccccc4ccc3c3ccccc23)[C@H]1c1ccc(F)cn1,30.4%
3,N[C@@H](Cc1cn(-c2c3ccccc3nc3ccccc23)nn1)C(=O)O,96.8%
4,O=C1CCCc2nc(Nc3ccc(S(=O)(=O)Nc4ccc([N+](=O)[O-])cc4)cc3)ncc21,99.8%
5,Cn1c(=O)c(S(=O)(=O)c2ccccc2)cc2ccc3c(cnn3-c3ccc(Cl)cc3)c21,72.3%
6,Cc1ccccc1NC(=O)NC(CC(N)=O)c1ccc2c(c1)nc(-c1cccc(Oc3ccc(C(C)(C)C)cc3)c1)n2CCCN1CCCCC1C (stereo not given),-78.8% (active)
7,CCOC(=O)C(=CNc1ccccc1[N+](=O)[O-])C(=O)OCC,86%
8,COc1cc2c(cc1-c1c(C)noc1C)ncc1nc(C3CCCCC3)n(C3CCC(OC(F)F)CC3)c12 (stereo not given),29.8%
9,CCCc1cc2cc(-n3nc(C)c4c3CC(C)(C)CC4=O)cc(NC3CCSCC3)c2c(=O)[nH]1,14.3%
10,COc1ccc(C(=S)c2cc(OC)c(OC)c(OC)c2)cc1OC(=O)CCl,47.5%
11,C=C1c2c(C)nn(-c3ccc(S(N)(=O)=O)cc3)c2N(C)C23CC1C1(C)c4c(C)nn(-c5ccc(S(N)(=O)=O)cc5)c4N(C)C(C)(CC12)C3 (stereo not given),0.632% (active)
12,C=C(C)[C@@H]1CC[C@]2(C(=O)OCCOCCOCC[P+](c3ccccc3)(c3ccccc3)c3ccccc3)CC[C@]3(C)[C@H](CC[C@@H]4[C@@]5(C)CC[C@H](C)C(C)(C)[C@@H]5CC[C@]43C)[C@@H]12,-67.6% (active)
13,O=c1c2sc3ncccc3c2nnn1-c1ccccc1,104%
14,O=C(CCC(=O)N(CCO)CCO)N(CCO)CCO,110%
15,CC1(C)C2CCC(O)(C(=O)O)C1C2 (stereo not given),106%
16,C1CCc2onc(-c3noc4c3CCCCC4)c2CC1,108%
17,CC(=O)OC[C@H](O)[C@@]1(O)CC[C@H]2[C@@H]3CCC4=CC(=O)CC[C@]4(C)[C@H]3[C@@H](O)C[C@@]21C,112%
18,CN(C)c1oc(C2OC2c2ccccc2)nc1C#N (stereo not given),90.3%
19,CN(Cc1cccc(C(F)(F)F)c1)C(=O)[C@@H](CC(=O)N1CCC(N2CCCCC2)CC1)N1C(=O)[C@@H](N2C(=O)OC[C@@H]2c2ccccc2)[C@H]1/C=C/c1ccccc1,60.5%
20,CCC1(/C=N/NC(N)=S)NC(=O)NC1=O (stereo not given),106%

row,SMILES,growth
1,C=C(C)[C@@H]1CC[C@]2(C(=O)O)CC[C@]3(C)[C@H](CC[C@@H]4[C@@]5(C)C[C@@H](CC#Cc6ccccc6C)C(=O)C(C)(C)[C@@H]5CC[C@]43C)[C@@H]12,17.2%
2,CS(=O)(=O)c1ccc(-c2nc3cc(Cl)ccc3n2CC(=O)NO)cc1,96%
3,COc1ccc2c(c1)C(=O)c1c-2c(=O)n(CCCCCCC(=O)NO)c2ccccc12,6.84% (active)
4,COc1ccc(Cn2cc3c(c2-c2ccccc2)CCc2cnoc2-3)cc1OC,-9% (active)
5,CCN(CC)c1ccc(NC(C(=O)c2ccccc2)c2ccccc2)cc1 (stereo not given),1.41% (active)
6,O=C1CC(c2ccc3c(c2)OCO3)c2ncn(-c3ccc(Cl)cc3)c2N1 (stereo not given),13%
7,CC(=O)Nc1ccc2nc3ccc(NC(C)=O)cc3[n+](-c3ccccc3)c2c1,104%
8,CNc1cc(-c2cccc(OC(F)(F)F)c2)nc2ccc(N3CCCC3)cc12,-69.7% (active) and -68% (active) and -66.2% (active)
9,CC/C(=C(/c1ccc(Cl)cc1)c1ccc(OCCN2CCCCC2)cc1)c1ccc(Cl)cc1,51.9%
10,COc1ccccc1/C=C/C(=O)c1nnn(-c2ccc(C(=O)O)cc2)c1C,74.5%
11,CC(C)c1ccc2c(c1)CC[C@H]1[C@](C)(C(=O)OCC#CCN3CCCC3)CCC[C@]21C,52.4%
12,CCCCCCCCCCN=C(N)N=C(N)N,-12.9% (active)
13,O=C1OC(c2ccccc2)=N/C1=C\c1ccc([N+](=O)[O-])cc1,94.6%
14,C#C[C@]1(O)CC[C@H]2[C@@H]3CC=C4c5sc(Nc6cc(Cl)ccc6OC)nc5CC[C@]4(C)[C@H]3CC[C@@]21C,4.64% (active)
15,COC(=O)c1cc(O)c2cc3c(cc2c1-c1cc(OC)c(OC)c(OC)c1)OCO3,-8.52% (active)
16,C#CCOC(=O)C(N)CS (stereo not given),97.3%
17,Cc1cc2nc3c4cccc(O)c4n(CCN(C)C)c3nc2cc1C,0.835% (active)
18,COc1ccc(C(=O)/C=C/c2ccc(/C=C/c3cc(OC)c(OC)c(OC)c3)cc2)cc1,51.9%
19,CCN(CC)CCNC(=O)n1cc(-c2ccncc2)c(-c2ccc(Cl)c(OC)c2)n1,88.3%
20,C=CC(COC(c1ccccc1)(c1ccccc1)c1ccccc1)N(CC)CC (stereo not given),14.5%
